In all, about 290,000 compounds went through this assay and about 3,000 (1%) were called active. Cut-off read from the data, not from the text of the source: active = inhibition mostly above about 36% (no sharp cut-off); inactive = mostly below about 34%. What follows is part of a selection rich in actives, with near analogues and random picks from the rest.
assay: inhibition of NOD1-driven NF-kB reporter – cell-based, luminescence, uHTS, primary screen (AID 1578); details: NOD1-driven NF-kB luciferase reporter cells, at 4 µM, active compounds read high;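 note: HEK-293T reporter cells stimulated with the NOD1 agonist gamma-tri-DAP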

Structure (SMILES) | inhibition
O=C(C1=NN[C@@H]2C(=O)N(c3ccccc3C(F)(F)F)C(=O)[C@H]12)c1cnccn1 | -13.1% (inactive)
CCOC(=O)/C(C#N)=N/Nc1c(S(=O)(=O)Cc2ccco2)csc1C(=O)OC | -12.9% (inactive)
Cc1cc(C)c(C#N)c(SCc2nnc(-c3ccccc3[N+](=O)[O-])o2)n1 | -26% (inactive)
CC1=NN(c2ccccc2)C(=O)/C1=C/C=C/c1ccccc1 | 31.6% (inactive)
O=C(/C=C/Nc1ccc(F)cc1F)c1ccco1 | -11.6% (inactive)
Cc1c(Cl)c([N+](=O)[O-])nn1CCCC(=O)Nc1cccc(O)c1 | -0.3% (inactive)
COc1ccc(C(CC(=O)c2ccc(C)cc2)C(C#N)C#N)cc1OC (stereo not drawn) | 80.7% (active)
CCN(CC)S(=O)(=O)c1ccc(N2CCOCC2)c(NC(=O)c2ccc3ccccc3c2)c1 | -17% (inactive)
Fc1ccc(-c2cnn3c(-c4ccncc4)ccnc23)cc1 | -51.9% (inactive)
CCOc1ccc(/C=N/n2c(C)nc3ccccc3c2=O)cc1 | -12.3% (inactive)
Cc1ccc(-c2nc(N3CCOCC3)sc2C(=O)N2CCOCC2)cc1 | -12.2% (inactive)
COc1cc(/C=N/NS(=O)(=O)c2ccc(C)cc2)ccc1OCc1ccc(C(=O)O)cc1 | 18.4% (inactive)
N/C(=N\OC(=O)c1ccccc1)c1ccccn1 | 18.4% (inactive)
COc1cc(/C=N/O)ccc1OCc1ccc(C(=O)O)cc1 | 100% (active)
S=C(NCc1ccc(Cl)cc1)NN1CCOCC1 | -24.6% (inactive)
O=Nc1c(O)n(Cc2cccc(Cl)c2)c2ccccc12 | 34.1% (inactive)
Cc1nc(SCc2ccc(O)c([N+](=O)[O-])c2)c([N+](=O)[O-])[nH]1 | -13.5% (inactive)
Cn1c(N)c(C(=O)COC(=O)c2ccc(Cl)c(S(=O)(=O)N3CCCC3)c2)c(=O)n(C)c1=O | 14.5% (inactive)
Cc1cc(C(=O)CCl)c(C)n1-c1c(C)n(C)n(-c2ccccc2)c1=O | 42.5% (active)
O=C1C=C(c2ccccc2)C[C@H](c2cccs2)[C@H]1n1cnc([N+](=O)[O-])c1 | -24.8% (inactive)
CCCCNC(=O)NCc1cnn(C)c1C | -24.6% (inactive)
CCCCn1c(CCC(=O)O)nc2c1c(=O)[nH]c(=O)n2CCC | -15.7% (inactive)
CCC(=O)c1ccc(OCC(=O)NC2(C#N)CCCCC2)cc1 | -14.9% (inactive)
COc1ccc2sc3ccccc3c(=O)c2c1 | -32.1% (inactive)

Structure (SMILES) | inhibition
COc1ccccc1S(=O)(=O)N1CCC(C(=O)O)(c2ccccc2)CC1 | 14.5% (inactive)
CC1(c2ccccc2)CC(C)(C)N(C(=O)c2cc([N+](=O)[O-])cc([N+](=O)[O-])c2)c2ccccc21 (stereo not drawn) | -2.3% (inactive)
Cc1ccc(S(=O)(=O)N(C)c2ccc(OC(=O)c3ccc(=O)[nH]c3)cc2)cc1 | 5.9% (inactive)
C=CCC(O)(CCN1CCCCC1)c1ccccc1 (stereo not drawn) | -19.4% (inactive)
Cc1ccc(N(CCC#N)C(=O)CCl)cc1C | 97.7% (active)
CCOc1cc(Br)cc(C(c2c(C(=O)O)[nH]c3ccccc23)c2c(C(=O)O)[nH]c3ccccc23)c1O | 18% (inactive)
O=C(N/N=C/c1ccccc1Br)C1CC1 | -25.3% (inactive)
CC(C)(C)N1C(=O)[C@H]2[C@@H](c3ccc(Br)cc3)N3C(=O)N(c4cccc(Br)c4)C(=O)[C@@]3(Cc3ccccc3)[C@H]2C1=O | -11.7% (inactive)
O=C(O)C1Nc2c(cccc2C(F)(F)F)C2C=CCC12 (stereo not drawn) | -8.8% (inactive)
Cc1cc(C)cc(NS(=O)(=O)c2ccc3[nH]cc(C(=O)N4CCc5ccccc54)c(=O)c3c2)c1 | 3.5% (inactive)
Cc1ccc(-n2c3c(c(=O)[nH]c2=O)C(NS(=O)(=O)c2ccc(Cl)cc2)(C(F)(F)F)C(=O)N3)cc1 (stereo not drawn) | -31.8% (inactive)
Cc1cc(CNC(=O)Cn2cc([N+](=O)[O-])cn2)c2ccccc2n1 | -28.9% (inactive)
CCOC(=O)N1CCN(Cc2cc(Cl)c3cccnc3c2O)CC1 | -1.5% (inactive)
COc1ccc2c(C)nc(Nc3nc(C)c(C)c(=O)[nH]3)nc2c1 | 80.7% (active)
Cc1ccc2nnnc(-c3ccccc3)c2c1 | -32.7% (inactive)
COc1ccc([N+](=O)[O-])cc1Nc1ncnc2ccccc12 | -1.9% (inactive)
O=C(NCc1ccccc1)C1CCC1 | -29% (inactive)
Cc1ccc(NC(=O)c2cc(=O)c3ccccc3o2)cc1S(=O)(=O)N1CCOCC1 | -6.6% (inactive)
O=C(NNC1=NCCC1)c1ccc(Br)cc1 | 6.7% (inactive)
Nc1ncc(-c2ccccc2)c(-c2ccc(OCc3ccccc3)cc2O)n1 | 2.3% (inactive)
COc1ccc(C(=O)NC(=S)NNC(=O)[C@H]2C[C@@H]2c2ccccc2)cc1OC | -2.6% (inactive)
CC(C)(C)c1ccc(C(=O)NC(=S)NCc2ccco2)cc1 | -11% (inactive)
Cc1ccccc1SCC(=O)N/N=C/c1ccc(F)cc1 | 4.1% (inactive)
Cc1ccc(C)c(OCC(=O)Nc2cccc(S(=O)(=O)NC3=NCCCCC3)c2)c1 | -2.9% (inactive)

Structure (SMILES) | inhibition
COC(=O)CCC(=O)N(C)CC1CCCN(CCc2cccc(C(F)(F)F)c2)C1 (stereo not drawn) | 6.2% (inactive)
Nc1ccc(N=Nc2ccccc2)c2cccnc12 | -3.3% (inactive)
Cc1ccc(C(=O)N/N=C(/CC(=O)c2cccs2)C(F)(F)F)cc1 | 70% (active)
COc1cc2ccc(=O)oc2c(CC=C(C)C)c1OC | -5.1% (inactive)
N#CC1=C(N2CCCCC2)c2cc3c(n2C1=O)CCCC3 | 7.7% (inactive)
O=C(CCc1ccccc1O)N/N=C/c1ccc(Sc2cccc3cccnc23)o1 | 89.3% (active)
Nc1cccc(N2C(=O)c3cccc4c(N)ccc(c34)C2=O)c1 | 5.7% (inactive)
Cc1ccc(Cl)cc1NC(=O)C1CCCN(S(=O)(=O)c2c(C)noc2C)C1 (stereo not drawn) | -22.6% (inactive)
CCOc1ncccc1C(=O)Nc1cc(S(=O)(=O)N2CCOCC2)ccc1N1CCCC1 | 0.1% (inactive)
O=C(CCN1C(=O)[C@@H]2Cc3ccccc3CN2C1=O)NCc1ccc(Cl)cc1 | -7.8% (inactive)
Cc1ccc(-c2cn(-c3ccccc3)c(=S)[nH]2)cc1C | 23.4% (active)
Fc1ccc(-n2nnc(-c3nccs3)n2)cc1 | -26% (inactive)
CN1CCN(CCCNc2c(C=O)c(=O)[nH]c3ccccc23)CC1 | -5.5% (inactive)
O=C(O)c1cc(-c2ccco2)nc2ccccc12 | -13.5% (inactive)
CN(C)c1ccc(/C=C2/SC(=O)N(CCN=C3NS(=O)(=O)c4ccccc43)C2=O)cc1 | -8.3% (inactive)
COc1ccc(CN(C)S(=O)(=O)c2nnc(NC(=O)c3cccc(OC)c3)s2)cc1 | 7.1% (inactive)
O=C(O)c1ccc(N=Nc2c(-c3ccccc3)[nH]oc2=O)cc1 | -2.7% (inactive)
O=C(c1ccccn1)c1conc1C(=O)c1ccc(Br)cc1 | 0.5% (inactive)
O=S(=O)(NCC1CCCO1)c1ccc(-c2ccc(Cl)cc2)cc1 (stereo not drawn) | 9.5% (inactive)
COc1ccc(CNC(=O)CCSCc2ccccc2C)cc1 | 49.7% (active)
NC1=NC(=O)C(CC(=O)Nc2ccc3c(c2)OCO3)S1 (stereo not drawn) | -24.1% (inactive)
Cc1cccc(C)c1NC(=O)COn1nnc2ccc(C(F)(F)F)cc21 | -17.2% (inactive)
Cc1ccccc1C(=O)NC(=S)N(CCO)Cc1ccccc1 | -10.6% (inactive)
CCCCc1c(C)c(C#N)c2nc3ccccc3n2c1Cl | 101% (active)

Structure (SMILES) | inhibition
CN(C)CCC1Sc2ccccc2Oc2ccccc21 (stereo not drawn) | -13.4% (inactive)
CCOc1ncccc1C(=O)Nc1cccc(-c2nnc3n2CCCCC3)c1 | -22.1% (inactive)
CCCN(CC(=O)Nc1ccc(C(N)=O)cc1)CC(=O)Nc1ccc(Cl)cc1Cl | -30.3% (inactive)
CC(C)CC(C(=O)NC(C)(C)C)N(Cc1cccs1)C(=O)c1snc(C(N)=O)c1N (stereo not drawn) | -13.4% (inactive)
O=C(NCCCCc1ccccc1)Nc1cccc(F)c1 | -18.4% (inactive)
Cc1nc2cc(NC(=O)N3CC4(C)CC3CC(C)(C)C4)ccc2n1C (stereo not drawn) | -31.3% (inactive)
Cc1ccc2c(c1)Oc1ccc(NC(=O)CCl)cc1C(=O)N2 | 103% (active)
CC(=O)c1ccccc1NC(=O)CCCNC(=O)c1ccc(Cl)cc1 | 17.3% (inactive)
Nc1ncnc(NCc2ccccc2)c1[N+](=O)[O-] | 37.6% (inactive)
C=CCNC(=S)Nc1ccc(OC(F)F)c(Cl)c1 | -16.4% (inactive)
O=C(Nc1ccccc1)C1C2CCC3C(CCC21)C3(Cl)Cl (stereo not drawn) | -42.4% (inactive)
Cn1nc([N+](=O)[O-])c(C(C#N)c2nc3ccccc3n2C)c(Cl)c1=O (stereo not drawn) | 23.7% (inactive)
O=C(O)CSCC(=O)N1N=C2/C(=C/c3ccccc3)CCCC2C1c1ccccc1 (stereo not drawn) | -13.2% (inactive)
O=C(NCc1ccccn1)c1cccc(NS(=O)(=O)c2cccc(F)c2)c1 | -15.2% (inactive)
O=C(NCCCn1ccnc1)/C(=C/c1ccccc1)NC(=O)c1ccccc1 | 32.8% (inactive)
C[C@@H]1CC[C@@]2(O[C@H](CCO)C[C@@H](O)[C@@H]2O)O1 | -47.3% (inactive)
Cc1ccc2nc(NCC(=O)NN)nc(-c3ccccc3)c2c1 | -11.2% (inactive)
COc1ccc(C(=O)N/N=C/c2ccc(OC)c(COc3ccc(F)cc3)c2)cc1 | 56.6% (active)
O=C(NCc1ccncc1)c1ccc(Oc2ccccc2)cc1 | 18.9% (inactive)
COc1cccc(CN(C)CC(=O)NCc2ccccc2Cl)c1 | 8.1% (inactive)
O=C(NCCc1csc(-c2ccccc2)n1)c1c(F)cccc1F | -19.1% (inactive)
